Compound activity (PubChem)
14-3-3 Bad PPI: disrupts binding of bovine 14-3-3 zeta to phospho-Bad peptide; hit rate 0.71% among 220,000; P63103; inhibition, % at 21.7 µM; TR-FRET 14-3-3zeta/Dy647-pBad peptide displacement, 1 h;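 active = inhibition above about 70%, limit read from the data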;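 note: 0% = full 14-3-3 plus peptide FRET controls and 100% = background without 14-3-3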
Target sequence (P63103 whole entry, looked up): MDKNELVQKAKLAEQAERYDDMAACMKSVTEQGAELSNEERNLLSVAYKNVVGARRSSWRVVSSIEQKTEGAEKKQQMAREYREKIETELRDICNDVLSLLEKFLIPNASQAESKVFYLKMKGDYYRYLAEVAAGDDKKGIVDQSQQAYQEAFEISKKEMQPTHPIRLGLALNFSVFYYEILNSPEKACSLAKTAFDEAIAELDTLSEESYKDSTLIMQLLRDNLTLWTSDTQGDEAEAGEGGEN
NCF1 inh: blocks human p47phox regulatory protein of NADPH oxidases; p47phox/p22phox peptide binding, fluorescence polarization, 2 h; inhibition, % at 24.7 µM; hit rate 0.53% among 220,000; P14598;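 active = inhibition above about 30%, limit read from the data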;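 note: 0% = p47phox with labelled peptide and 100% = labelled peptide alone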
Target sequence (P14598 whole entry, looked up): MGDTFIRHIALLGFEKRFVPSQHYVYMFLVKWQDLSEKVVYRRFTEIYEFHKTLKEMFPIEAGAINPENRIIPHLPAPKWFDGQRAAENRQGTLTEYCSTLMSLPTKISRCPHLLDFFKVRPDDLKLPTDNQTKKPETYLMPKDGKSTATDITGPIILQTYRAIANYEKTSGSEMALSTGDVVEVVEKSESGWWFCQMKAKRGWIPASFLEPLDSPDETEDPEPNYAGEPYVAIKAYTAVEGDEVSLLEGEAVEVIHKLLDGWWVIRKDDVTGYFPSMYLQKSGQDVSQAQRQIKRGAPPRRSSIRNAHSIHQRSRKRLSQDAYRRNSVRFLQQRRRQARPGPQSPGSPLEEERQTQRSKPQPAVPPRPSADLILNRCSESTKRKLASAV
HMGR II inh: inhibitors of class II HMG-CoA reductase from Enterococcus faecalis. purified E. faecalis HMGR, NADPH absorbance 340 nm kinetic. hit rate 0.41% among 190,000. AID 1066. inhibition, % at 10 µM;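 active = inhibition above a set limit, the median over all tested compounds plus 3 SD, cut at about 9.5% in these data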;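 note: enzyme runs in reverse so mevalonate oxidation gives rising NADPH absorbance; 0% = complete reaction with DMSO and 100% = background rate lacking mevalonate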
dFosB act-1: activators of mouse delta FosB homodimer; activation, % at 25 µM; hit rate 0.99% among 340,000; P13346; purified delta FosB, TAMRA-CDK5 oligo fluorescence polarization; percent of positive-control signal above neutral wells;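 active = mean activation above about 17%, with every replicate also reaching it, limit read from the data, passing the limit was not always enough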
dFosB act-2: activators of mouse delta FosB homodimer DNA binding. activation, % at 24.9 µM. 2,400 tested, under 10 active. purified delta FosB, TAMRA-CDK5 oligo fluorescence polarization; normalised: neutral wells 0, positive control 100. shares compounds with dFosB act-1. AID 588690;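 active = highest replicate activation at or above 34% and every replicate reaching that threshold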;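 note: higher polarization means more probe DNA bound by delta FosB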
* hit, by the source's call; x = not tested or not shown; ! = not confirmed by another sample; [ ] = remark or other dose. A selection: hits, their analogues and other compounds. The true share with any hit is near 1.9%.

SMILES	14-3-3 Bad PPI	NCF1 inh	HMGR II inh	dFosB act-1	dFosB act-2
COc1ccc(CC(=O)Nc2ccc(-c3noc(-c4ccc(Cl)cc4)n3)cc2)cc1	37	8	-1	60*	7
N#C/C(=C/c1ccc(F)cc1)c1nnc(NC(=O)c2ccccc2)s1	31	5	x	21*	-6
O=c1[nH]c2ccccc2nc1C(F)(F)C(F)F	22	0	-1	-6	x
Cc1ccc(C(=O)OCC(=O)Nc2cc(F)ccc2F)cc1NC(=O)c1ccco1	16	22	-3	32*	8
CCN(C(=O)COC(=O)/C=C/c1ccc(OC)c(OC)c1)c1c(N)n(Cc2ccccc2)c(=O)[nH]c1=O	x	x	x	20*	-2
O=C(NNC(=O)c1cc2ccccc2cc1O)Nc1ccc(Br)cc1	x	x	x	15	x
CCOC(=O)c1[nH]cnc1C(=O)Nc1ccc(F)cc1	-5	2	-3	-27	x
CNc1nc(Nc2ccc(C(C)=O)cc2)nc(OC(C(F)(F)F)C(F)(F)F)n1	16	26	2	44*	-1
O=[N+]([O-])c1ccc(-c2cnc(NO)nc2)cc1	-3	-11	2	5	x
O=C(Nc1cc(Br)ccc1O)c1cc(-c2cccs2)on1	x	x	x	49*	-4
CCCSc1nc(C)c2cc(C)cc(C)c2n1	-12	-4	-6	-8	x
CCCCN=Cc1c(C)[nH]n(-c2ccccc2)c1=S	-38	-4	-2	-3	x
O=C(Nc1ccc(C(=O)N2CCN(c3ccccc3F)CC2)cc1)C1=CSCCO1	x	x	x	-1	x
C=CCn1c(=S)[nH]c2cc(-c3ccccc3)sc2c1=O	x	x	x	40*	2
O=C(CCCCCn1c(=S)[nH]c2ccccc2c1=O)NCc1ccc2c(c1)OCO2	13	-15	-7	44*	3
Cc1cc2oc(C(=O)Nc3nonc3C)c(C)c2cc1Cl	x	x	x	46*	2
CCOP(=O)(OCC)C(Nc1ccccc1)c1ccc2c(c1)OCO2 (stereo not drawn)	x	x	x	-6	x
O=C1CNC(=S)N1Cc1ccccc1Cl	x	x	x	-1	x
CCN(CC)Cc1cc2[nH]c3c4ccc(Cl)cc4ncc3c2cc1OC	9	-4	x	24*	6
Cc1ccc(-n2nnc3c(=O)n(CC(=O)NCc4ccccc4)cnc32)cc1	1	-4	-3	27*	4
COc1ccccc1CN(C)C(=O)COC(=O)c1ccc(Cl)nc1	x	x	x	-5	x
Cc1ccc(OCC(=O)N(Cc2ccccc2)C2CCS(=O)(=O)C2)c([N+](=O)[O-])n1 (stereo not drawn)	-1	-14	-6	3	x
Cn1c(Cc2ccccc2)nnc1SCC(=O)N1CCN(c2ccccc2)CC1	3	-16	-3	-5	x
CCN(CC)CCN(C(=O)CCS(=O)(=O)c1ccccc1)c1nc2cc(C)cc(C)c2s1	x	x	x	43*	6
Cc1ccc(NC(=O)c2ccc(OC(=O)CCN3C(=O)c4ccccc4C3=O)cc2)cc1	21	14	4	35*	0
SMILES	14-3-3 Bad PPI	NCF1 inh	HMGR II inh	dFosB act-1	dFosB act-2
O=C(Nc1cccc(F)c1)C1CCN(C(=O)Cc2ccccc2)CC1	10	-10	-1	-1	x
COc1ccc(N2CC(C(=O)Nc3cc(C(F)(F)F)ccc3N3CCCC3)CC2=O)c(OC)c1 (stereo not drawn)	x	x	x	-17	x
Cc1c(C2=CCN(S(=O)(=O)c3ccc(Br)cc3)CC2)c2ccccc2n1C	-2	-87	1	32*	-8
COc1ccc(-c2cc(C(=O)Nc3ccc(F)cc3F)no2)cc1	x	x	x	-2	x
Cn1ncc2c(Nc3cccc(Cl)c3)nc(Nc3cccc(Cl)c3)nc21	-8	-27	x	31*	1
CC(=O)Nc1cc2cc(NS(=O)(=O)c3ccc(Cl)cc3)ccc2oc1=O	-4	-12	x	93*	1
CCCC(C(=O)NC1CCCC1)N(C(=O)c1snc(C(N)=O)c1N)c1ccc(F)cc1 (stereo not drawn)	x	x	x	24*	2
CCOC(=O)c1ccc(NC(=O)C(=O)NCc2ccc(/C=C(/C#N)C(=O)NCCOC)o2)cc1	6	-26	-1	23*	-2
Cc1csc(Nc2nc(N)c(C(=O)Nc3cc(Cl)ccc3F)o2)n1	x	x	x	20*	2
O=C(CCc1nnc(CCCc2ccccc2)o1)NCCc1ccco1	-11	-1	-4	2	x
C/C(=N\NC(=O)CSc1nc2ccccc2o1)c1cccc(O)c1	-2	-4	x	25*	4
CCSc1nnc(NC(=O)CSC2=NCCS2)s1	-9	-18	0	3	x
NS(=O)(=O)c1ccc(CCNC(=O)c2cc(-c3ccc(Br)cc3)nc3ccccc23)cc1	-3	-8	-8	79*	0
O=C(COC(=O)/C=C/c1cccc(Cl)c1Cl)Nc1ccc2[nH]c(=O)[nH]c2c1	x	x	x	35*	3
COc1ccc(OC)c(C2CC(=O)N3CN(c4ccccc4)CSC3=C2C#N)c1 (stereo not drawn)	6	-9	-5	-14	x
C#CCOCCOCCOCCNc1nc(N2CCN(C(=O)Cn3cc(CCCN=C(N)N)nn3)CC2)nc(N2CCN(C(=O)[C@H](CCCCN)n3cc(CC(C)O)nn3)CC2)n1 (stereo partly drawn)	x	x	x	-5	x
CN(NC(=O)c1ccc(Cl)cc1)c1nc(-c2ccccc2)nnc1C(F)(F)F	9	-3	2	32*	6
CC(=O)Nc1ccc(NC(=O)c2ccc(NC(=O)c3ccccc3)cc2)cc1	x	x	x	27*	4
COc1ccc(OCC(=O)Nc2ccc(N3CCCCC3)cc2)cc1	-11	2	-2	6	x
O=C(NC1CCCC1)C1CCC(CNS(=O)(=O)c2ccc(F)cc2)CC1 (stereo not drawn)	x	x	x	4	x
CCOC(CNC(=O)C(=O)Nc1cc2c3c(c1)CCN3C(=O)CC2)OCC	x	x	x	-9	x
CN1CCN(Cc2nc3ccccc3c(=O)n2Cc2nc(-c3ccc4ccccc4c3)cs2)CC1	14	-16	0	27*!	3
CCCc1cc(=O)oc2cc3occ(C)c3cc12	-4	-13	-5	2	x
COc1ccccc1CC(=O)Nc1cc(Cl)ccc1O	-9	-11	-3	-3	x
CCOc1cc(CNCCCN2CCOCC2)cc(Br)c1OCc1ccccc1Cl	0	-21	-8	21*	1
SMILES	14-3-3 Bad PPI	NCF1 inh	HMGR II inh	dFosB act-1	dFosB act-2
COc1ccc(Cl)cc1NC(=O)c1[nH]c(C)c(C(C)=O)c1C	x	x	x	36*	4
CCN1CC2=C(OC(N)=C(C#N)C2c2ccccc2)/C(=C\c2ccccc2)C1 (stereo not drawn)	8	-11	-5	-3	x
COCCCNCCOc1ccc(C(C)(C)c2ccccc2)cc1	-3	-10	2	-11	x
CCCCC(=O)Nc1nnc(S(=O)(=O)N(CC)c2ccccc2)s1	x	x	x	18*	-1
COc1ccc(CCNCC(O)Cn2c3ccccc3c3ccccc32)cc1OC (stereo not drawn)	-5	-3	-2	21*	1
O=C(Cn1ncc2c([nH]c3ccccc32)c1=O)NCCc1ccccc1	x	x	x	44*	-1
Cc1cc(C)cc(N(CC(=O)N2CCC(C)CC2)S(=O)(=O)c2ccccc2)c1	3	-9	-2	-2	x
O=c1[nH]c(-c2ccc3c(c2)OCO3)nc2c1sc(=S)n2-c1ccccc1	-5	-31	0	-6	x
